# Among all 320,000 compounds or so, about 740 (0.23%) were called active. About 2% were inconclusive and are not listed. Calls follow the shape of the dose curve; as a rule, active = well fitted activation curve with a large enough effect; inconclusive = small, poorly fitted or top-dose-only effect; inactive = no such curve, though single readings can be large or run the other way. Only a selection was taken, and actives are over-represented in it overall.
# Assay: qHTS Assay for Small Molecule Inhibitors of Mitochondrial Division or Activators of Mitochondrial Fusion; also: nearly all actives have a fitted effect of over 45% in size; as to growth rescue (activation): % of control where 0% means no effect
# Settings: S. cerevisiae fusion-defective mutant growth rescue, CellTiterGlo 48 h; series mostly up to 46.1 µM; growth rescue (activation): at the top concentration
# From the text: NIH Chemical Genomics Center [NCGC] NIH Molecular Libraries Probe Production centers Network [MLPCN] MLPCN Grant: MH081279-01 Assay Submitter (PI): Jodi M. Nunnari NCGC Assay Overview: The budding yeast S. cerevisiae is a powerful system to study mitochondrial fusion. Unlike other organisms, yeast cells without functional mitochondrial DNA (mtDNA) can be propagated and studied as long as they maintain a mitochondrial compartment and are provided with a fermentable carbon source. When mitochondrial fusion is blocked in yeast, mitochondrial tubules rapidly fragment and division continues unopposed. Under conditions where fusion is compromised in mammalian cells, nearly identical changes in mitochondrial structure have been observed. Thus, these findings indicate that steady state mitochondrial structure in cells is a characteristic and specific indicator of fusion activity. Mounting evidence has pointed to a connection between mitochondrial dynamics and apoptosis in mammalian cells. These studies indicate that in mammalian cells mitochondrial dynamics are more integrated into cellular processes than in yeast cells and have evolved not only to distribute the organelle but also to aid in the regulation of cellular homeostasis. Mitochondrial fusion proteins attenuate apoptosis by inhibiting the release of cytochrome c from mitochondria, in part by controlling cristae structures. Thus, small molecules that inhibit mitochondrial […] may promote apoptosis and potentially act as novel chemotherapeutics and stimulation of apoptosis has become an attractive target of anti-cancer therapies. To identify inhibitors of mitochondrial division, we exploit the growth phenotypes of mitochondrial fusion-defective mutants. The temperature sensitive fusion alleles, such as fzo1-1 and mgm1-5, cause mitochondrial membranes to fragment in cells under non-permissive conditions and cells lose mtDNA, and are unable to grow in the presence of non-fermentable carbon source glycerol. Inhibiting mitochondrial division rescues growth. We have developed and optimized a luminescence cell viability assay in 1536 well format for the identification of inhibitors in the yeast mitochondrial fusion-defective assay.
# The yeast glycerol stocks where kindly supplied by the laboratory of Dr. Jodi Nunnari, University of California, Davis. All yeast glycerol stock solutions were stored in single use aliquots at -80C. The CellTiterGlo luminescence reagent, containing luciferase and luciferin, were purchased from Promega, and the reagents were stored according to manufacturer's instructions. The Buffer components for the YPEG yeast growth medium were purchased from Sigma-Aldrich (St. Louis, MO). YPEG growth medium: 1% (w/v) yeast extract, 2% (w/v) Bacto-peptone, 3% Ethanol, 3% glycerol, 0.4mM Tryptophan, 0.36mM Adenine. qHTS Assay Protocol: 1.#Dispense 2.5 ul yeast growth medium per 1536 well plate. 2.#Transfer 23 nl per well of compound to plate. 3.#Dispense 2.5 ul yeast solution at appropriate seeding density per well. 4.#Incubate for 48 hours at 37C. 5.#Dispense 5 ul of CellTiterGlow solution per well. 6.#Incubate at ambient for 10 minutes. 7.#Read using bio-luminescence protocol on Viewlux.
# Potency is read from the fitted curve at half-maximal effect.
Structure (SMILES),Potency,growth rescue (activation)
CC(=O)/C(C)=N/O,20.6 µM (active),–
CN(c1ccccn1)c1ncnc2[nH]ncc12,–,-1.86% (inactive)
CCc1ccc(N(C(=O)c2csnn2)C(C(=O)NC2CCCCC2)c2cccnc2)cc1 (stereo unspecified),–,12% (inactive)
CCCCN(C(=O)C(CCSC)N1C(=O)c2ccccc2C1=O)c1c(N)n(CCC)c(=O)[nH]c1=O (stereo unspecified),–,0.275% (inactive)
Cc1ccc(N2CCN(C3=NC(=O)/C(=C\c4cccs4)S3)CC2)cc1,22.4 µM (active),–
CC1(C)Cc2ccccc2/C(=C/C(=O)c2ccccc2)N1,–,0.576% (inactive)
C=C(C)C1CC=C(C)/C(=N\NC(=O)CNc2ccccc2OC)C1 (stereo unspecified),–,24.6% (inactive)
Cc1cc(C)cc(C(=O)OCC(=O)NCCNC(=O)COC(=O)c2cc(C)cc(C)c2)c1,–,2.13% (inactive)
COC(=O)COc1ccc(C2NC(=O)NC(C)=C2C(=O)NCc2ccccc2)cc1OC (stereo unspecified),–,-4.71% (inactive)
O=C(C(NS(=O)(=O)c1cccc2nsnc12)c1ccccc1)N1CCN(c2ccccc2)CC1 (stereo unspecified),17.8 µM (active),–
O=C(CN1C(=O)S/C(=C\c2ccccc2F)C1=O)NCCCn1ccnc1,–,0.524% (inactive)
COc1ccc(OC)c(C(=O)NC(CC(N)=O)c2ccc(N3CCC(N4CCCCC4)CC3)c([N+](=O)[O-])c2)c1 (stereo unspecified),–,-2.61% (inactive)
O=C(/C=C/c1ccccc1)Oc1coc(CSc2ncccn2)cc1=O,–,0.25% (inactive)
CCN1C(=O)[C@@H]2[C@@H](c3ccc(-c4cccc(Cl)c4)cc3)N3CCC[C@@]3(C(=O)OC)[C@@H]2C1=O,–,21.1% (inactive)
Cc1cccc(-c2nc(Nc3ccc(O)cc3)c3ccccc3n2)c1,35.5 µM (active),–
O=C(O)CCN(Cc1ccccc1)S(=O)(=O)c1c(Cl)cccc1Cl,–,22.5% (inactive)
COC(=O)c1c(NC(=O)c2cccs2)sc2c1CCCC2,14.1 µM (active),–
CC1(C)C/C(=C(/C#N)C(N)=O)CCO1,–,-4.67% (inactive)
Nc1ncnc2c1c(I)cn2[C@@H]1C[C@H](N)[C@@H](O)[C@H]1O,–,-0.615% (inactive)
Cc1cccc(NC(c2cccc(F)c2)c2ccc3ccc(C)nc3c2O)n1 (stereo unspecified),–,2.76% (inactive)
CCOC(=O)C1=C(N)N(c2ccc(C)cc2)C2=C(C(=O)CCC2)C1c1cccs1 (stereo unspecified),20 µM (active),–
COc1ccccc1NC(=O)c1cc(S(=O)(=O)NCCc2ccccc2)ccc1F,–,-4.24% (inactive)
O=C(CNc1cccc(S(=O)(=O)N2CCCCC2)c1)Nc1ccccc1F,–,1.75% (inactive)
COc1ccccc1N(C)S(=O)(=O)c1ccc(C(=O)NC2CCCCCC2)cc1,–,-3.35% (inactive)
C=CC1(C)CC(=O)C2(O)C(C)(O1)C(OC(C)=O)C(O)C1C(C)(C)CCC(O)C12C (stereo unspecified),–,-7.55% (inactive)
COC(=O)c1c(C(=O)OC)c2n(c1C)CCS2,–,-0.353% (inactive)

Structure (SMILES),Potency,growth rescue (activation)
Cc1ccc(O)c(CNc2nc3ccccc3[nH]2)c1,–,-0.0891% (inactive)
CCn1cc(/C=C(\NC(=O)c2ccc(C)cc2)C(=O)NCCN2CCOCC2)c2ccccc21,–,2.95% (inactive)
COc1ccc(/C=C/c2c(-c3cccc(C)c3)oc3ccc(-c4ccc5c(c4)OCO5)cc23)cc1,–,-0.013% (inactive)
CN(C)/C=C1/Nc2ccccc2C1=O,–,-0.406% (inactive)
C[C@H](NC(=O)C1CC(=O)N(c2ccc3c(c2)OCCO3)C1)C(=O)N1CCC(C(=O)O)CC1 (stereo partly specified),–,0.693% (inactive)
CCc1nccn1CCC(=O)N1CCCC(N2CCN(c3ccccc3F)CC2)C1 (stereo unspecified),–,-10.1% (inactive)
NS(=O)(=O)c1cccc(NC(=O)CSc2nc3ccccc3n2-c2ccccc2)c1,–,-0.391% (inactive)
O=C(COC(=O)c1ccccc1NC(=O)c1ccco1)Nc1ccc2c(c1)OC(F)(F)O2,–,-3.36% (inactive)
CCCCNC(=O)C1CCC(CNS(=O)(=O)c2ccc(NC(C)=O)cc2)CC1 (stereo unspecified),–,-18.1% (inactive)
Fc1ccc(Cn2nnnc2C(c2cccs2)N2CCCCCC2)cc1 (stereo unspecified),–,26.8% (inactive)
Cc1c(S(=O)(=O)N2CC(C)CC(C)C2)c(=O)n(C)c(=O)n1C (stereo unspecified),–,2.71% (inactive)
COc1ccc(-n2c(SCC(=O)Nc3ccc(Cl)c(C)c3)nc3n[nH]c(C)c3c2=N)cc1,–,1.03% (inactive)
CCOC(=O)N1CCN(C(=O)COC(=O)c2cccc(S(C)(=O)=O)c2)CC1,–,1.09% (inactive)
O=C(CN1CCSCC1)N/N=C/c1ccc(F)cc1,–,-0.82% (inactive)
COc1ccccc1-n1cnc2cc(C(=O)NCC3CCCO3)ccc21 (stereo unspecified),–,0.667% (inactive)
CC(C)OC(=O)c1c(NC(=O)c2ccco2)sc2c1CCCC2,–,0.828% (inactive)
O=C(Nc1ncc2c(n1)CC(c1ccco1)CC2=O)c1ccc(Cl)cc1 (stereo unspecified),–,6.99% (inactive)
COc1ccc(Cl)cc1NS(=O)(=O)c1cccc(C(=O)NC2CCC(O)CC2)c1 (stereo unspecified),–,-6.5% (inactive)
Cn1ncc2c(Nc3cccc4ccccc34)ncnc21,–,2.67% (inactive)
Clc1ccc(C2[C@H]3CN(CC4CCCCC4)[C@H](c4ccccc4)C34CC2(c2cccnc2)C4)cn1 (stereo partly specified),–,4.84% (inactive)
O=C(NC1CCCC1)C1CC(=O)N(c2ccc(F)cc2)C1 (stereo unspecified),–,0.703% (inactive)
Cc1ccc(C(=O)OC(C)CN2CCOCC2)cc1 (stereo unspecified),22.4 µM (active),–
O=c1c(Cl)c(NCc2ccc(F)cc2Cl)cnn1C12CC3CC(CC(C3)C1)C2,–,3.54% (inactive)
O=C(CO/N=C/c1ccc(OC(F)F)cc1)NCc1ccc(F)cc1,6.31 µM (active),–
Cc1cc(NC(=O)Nc2c[nH]c(=O)[nH]c2=O)ccc1Br,–,0.148% (inactive)

# Reference: PubChem BioAssay AID485298 (National Center for Advancing Translational Sciences (NCATS), 2010)
